Measurements taken from the supplement of paper PMC10849652.
Targets with a hit are over-represented here; the source holds about 7,900 in all. About 0.6% of all pairs of compound and target were hits. A number with no mark means an inactive call.

Tests used:
Experiment in all cases: log2 fold change, soluble protein after heating vs DMSO (PISA); higher = thermal stabilisation; K562 cells, 10 uM, 30 min; active = over 0.2 and 3.5 SD of the protein, either way, in both replicates (recomputed)
[1] = compound: C1=CC=C(C=C1)[C@H](COC2=CC3=C(C=C2)NC(=O)N3)NC(=O)C4=CC=CN(C4=O)CC5=CC(=C(C=C5)F)F
How it was run: (§1)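 Thermal stability values are relative to control samples and come from duplicates. They are expressed as log2 fold changes. For measurement, K562 cells (2×10^6 cells/mL) received 10 μM compound for 30 min, and aliquots were heated for 3 min over 48°C-58°C, pooled, and extracted at 4°C in PBS with 0.5% NP-40. Soluble protein, the supernatant after 21,000xg for 90 min, was quantified by TMTpro 16plex LC-MS/MS with equalised channel sums.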

[2] = compound: CC1=C(SC2=C1C(=N[C@H](C3=NN=C(N32)C)CC(=O)N)C4=CC=C(C=C4)Cl)C
How it was run: as §1

[3] = compound: CC1=C2C(=CC=C1)N=C(N(C2=O)C3=CC=CC=C3C)CN4C=NC5=C(N=CN=C54)N
How it was run: as §1

[4] = compound: Cc1sc2c(c1C)C(c1ccc(Cl)cc1)=N[C@@H](CC(=O)OC(C)(C)C)c1nnc(C)n1-2
How it was run: as §1

[5] = compound: c1ccc([C@@H]2C[C@H]2NC2CCNCC2)cc1
How it was run: as §1

UniProt Q6NT16, sequence (Q6NT16 whole entry, looked up): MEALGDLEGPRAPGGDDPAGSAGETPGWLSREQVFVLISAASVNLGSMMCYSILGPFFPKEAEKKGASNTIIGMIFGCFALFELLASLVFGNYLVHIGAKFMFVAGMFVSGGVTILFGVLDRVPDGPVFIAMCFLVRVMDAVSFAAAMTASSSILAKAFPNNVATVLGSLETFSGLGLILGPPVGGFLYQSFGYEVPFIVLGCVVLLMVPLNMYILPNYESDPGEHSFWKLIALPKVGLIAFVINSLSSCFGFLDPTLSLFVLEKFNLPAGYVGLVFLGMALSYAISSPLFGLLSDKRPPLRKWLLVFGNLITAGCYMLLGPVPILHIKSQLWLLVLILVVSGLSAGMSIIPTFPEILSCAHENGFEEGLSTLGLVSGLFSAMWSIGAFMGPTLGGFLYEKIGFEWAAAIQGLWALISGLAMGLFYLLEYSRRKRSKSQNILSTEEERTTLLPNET
UniProt Q86VR2, sequence (Q86VR2 whole entry, looked up): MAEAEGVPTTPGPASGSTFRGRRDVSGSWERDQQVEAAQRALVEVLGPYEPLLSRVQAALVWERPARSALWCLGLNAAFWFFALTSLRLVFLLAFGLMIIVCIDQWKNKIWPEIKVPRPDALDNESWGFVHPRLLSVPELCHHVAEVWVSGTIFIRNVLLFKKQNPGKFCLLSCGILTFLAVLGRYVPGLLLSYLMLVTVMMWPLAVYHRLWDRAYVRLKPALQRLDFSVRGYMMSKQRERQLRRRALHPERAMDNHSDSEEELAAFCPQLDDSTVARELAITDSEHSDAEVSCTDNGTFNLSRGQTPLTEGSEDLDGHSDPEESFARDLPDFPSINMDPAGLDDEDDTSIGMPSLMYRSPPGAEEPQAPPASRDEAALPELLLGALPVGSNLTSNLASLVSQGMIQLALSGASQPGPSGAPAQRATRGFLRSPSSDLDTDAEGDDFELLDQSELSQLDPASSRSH
UniProt Q99590, sequence (Q99590 whole entry, looked up): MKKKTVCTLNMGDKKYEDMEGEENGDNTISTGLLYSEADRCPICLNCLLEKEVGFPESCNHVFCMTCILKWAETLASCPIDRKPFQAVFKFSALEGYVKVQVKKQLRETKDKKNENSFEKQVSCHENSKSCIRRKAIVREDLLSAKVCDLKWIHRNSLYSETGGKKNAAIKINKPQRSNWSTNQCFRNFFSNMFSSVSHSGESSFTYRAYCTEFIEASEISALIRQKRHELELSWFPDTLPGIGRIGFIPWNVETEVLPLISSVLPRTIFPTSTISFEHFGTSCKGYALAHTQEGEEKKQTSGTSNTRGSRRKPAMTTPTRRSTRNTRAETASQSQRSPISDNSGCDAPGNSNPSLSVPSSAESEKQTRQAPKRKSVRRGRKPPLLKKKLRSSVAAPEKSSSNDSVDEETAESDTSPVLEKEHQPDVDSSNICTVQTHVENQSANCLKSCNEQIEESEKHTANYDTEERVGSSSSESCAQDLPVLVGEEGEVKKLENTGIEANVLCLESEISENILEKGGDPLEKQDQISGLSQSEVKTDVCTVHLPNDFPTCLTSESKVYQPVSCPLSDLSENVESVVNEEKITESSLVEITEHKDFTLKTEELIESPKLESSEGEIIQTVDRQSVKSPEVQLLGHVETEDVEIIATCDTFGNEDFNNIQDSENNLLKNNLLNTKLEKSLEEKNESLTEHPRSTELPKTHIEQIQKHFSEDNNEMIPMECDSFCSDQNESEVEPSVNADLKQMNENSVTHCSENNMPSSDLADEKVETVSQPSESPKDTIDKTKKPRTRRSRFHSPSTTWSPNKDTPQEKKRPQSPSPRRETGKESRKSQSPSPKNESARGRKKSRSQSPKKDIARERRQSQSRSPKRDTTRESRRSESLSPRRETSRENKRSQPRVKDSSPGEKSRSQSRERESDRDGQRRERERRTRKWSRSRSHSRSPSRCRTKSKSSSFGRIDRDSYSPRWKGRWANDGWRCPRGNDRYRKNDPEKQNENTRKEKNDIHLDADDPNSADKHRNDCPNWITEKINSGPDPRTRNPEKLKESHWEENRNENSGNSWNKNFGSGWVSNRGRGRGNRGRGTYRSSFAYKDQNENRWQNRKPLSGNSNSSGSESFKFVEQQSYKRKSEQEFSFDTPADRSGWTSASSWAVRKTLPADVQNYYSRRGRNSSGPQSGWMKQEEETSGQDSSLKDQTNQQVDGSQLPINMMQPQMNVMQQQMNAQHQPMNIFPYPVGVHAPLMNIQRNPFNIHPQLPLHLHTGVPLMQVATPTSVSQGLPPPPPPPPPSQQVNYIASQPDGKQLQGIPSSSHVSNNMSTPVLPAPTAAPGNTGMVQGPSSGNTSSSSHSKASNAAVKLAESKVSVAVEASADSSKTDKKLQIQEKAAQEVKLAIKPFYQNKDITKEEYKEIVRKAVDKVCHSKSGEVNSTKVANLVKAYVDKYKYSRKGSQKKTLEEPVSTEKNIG
UniProt P58004, sequence (P58004 whole entry, looked up): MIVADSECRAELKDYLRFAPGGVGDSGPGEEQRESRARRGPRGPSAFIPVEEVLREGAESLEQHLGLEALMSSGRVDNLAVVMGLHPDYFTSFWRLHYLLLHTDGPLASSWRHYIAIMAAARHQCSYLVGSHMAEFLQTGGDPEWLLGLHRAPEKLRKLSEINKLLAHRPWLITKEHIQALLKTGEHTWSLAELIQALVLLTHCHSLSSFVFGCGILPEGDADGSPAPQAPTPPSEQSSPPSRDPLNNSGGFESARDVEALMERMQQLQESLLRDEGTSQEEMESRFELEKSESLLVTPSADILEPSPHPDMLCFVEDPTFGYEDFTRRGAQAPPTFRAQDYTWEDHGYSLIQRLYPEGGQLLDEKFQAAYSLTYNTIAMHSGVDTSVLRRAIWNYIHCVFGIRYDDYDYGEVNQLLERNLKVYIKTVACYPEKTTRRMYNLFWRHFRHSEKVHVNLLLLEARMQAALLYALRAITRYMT
UniProt P35244, sequence (P35244 whole entry, looked up): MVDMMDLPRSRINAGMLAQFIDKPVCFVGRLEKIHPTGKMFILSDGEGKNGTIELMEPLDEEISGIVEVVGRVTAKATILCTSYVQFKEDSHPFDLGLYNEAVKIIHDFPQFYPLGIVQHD
UniProt Q8NBN7, sequence (Q8NBN7 whole entry, looked up): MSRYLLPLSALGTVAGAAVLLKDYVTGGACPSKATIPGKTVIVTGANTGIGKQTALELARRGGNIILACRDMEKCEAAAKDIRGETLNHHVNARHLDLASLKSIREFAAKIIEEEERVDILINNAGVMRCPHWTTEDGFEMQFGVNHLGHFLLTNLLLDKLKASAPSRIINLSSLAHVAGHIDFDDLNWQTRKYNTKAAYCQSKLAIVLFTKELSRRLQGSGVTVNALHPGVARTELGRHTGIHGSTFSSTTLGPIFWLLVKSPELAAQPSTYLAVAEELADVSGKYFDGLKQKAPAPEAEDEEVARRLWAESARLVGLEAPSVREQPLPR
UniProt P04049, sequence (P04049 whole entry, looked up): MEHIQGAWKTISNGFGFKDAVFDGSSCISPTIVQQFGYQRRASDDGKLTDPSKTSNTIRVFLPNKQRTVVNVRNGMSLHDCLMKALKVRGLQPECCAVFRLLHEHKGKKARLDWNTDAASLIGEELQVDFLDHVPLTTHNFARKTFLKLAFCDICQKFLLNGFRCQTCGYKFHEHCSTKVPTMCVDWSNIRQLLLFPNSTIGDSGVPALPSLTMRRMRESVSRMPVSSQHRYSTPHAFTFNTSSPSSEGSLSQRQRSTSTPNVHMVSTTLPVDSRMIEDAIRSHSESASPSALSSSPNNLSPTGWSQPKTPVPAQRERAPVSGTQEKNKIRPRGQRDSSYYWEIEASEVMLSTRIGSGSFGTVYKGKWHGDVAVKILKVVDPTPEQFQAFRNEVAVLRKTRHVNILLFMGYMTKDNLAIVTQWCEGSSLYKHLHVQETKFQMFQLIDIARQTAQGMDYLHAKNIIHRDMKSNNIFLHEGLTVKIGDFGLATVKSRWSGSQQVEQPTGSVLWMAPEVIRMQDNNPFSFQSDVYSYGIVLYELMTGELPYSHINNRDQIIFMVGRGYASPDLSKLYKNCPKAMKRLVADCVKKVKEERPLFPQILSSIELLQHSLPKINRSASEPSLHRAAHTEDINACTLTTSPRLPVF
UniProt Q9BY42, sequence (Q9BY42 whole entry, looked up): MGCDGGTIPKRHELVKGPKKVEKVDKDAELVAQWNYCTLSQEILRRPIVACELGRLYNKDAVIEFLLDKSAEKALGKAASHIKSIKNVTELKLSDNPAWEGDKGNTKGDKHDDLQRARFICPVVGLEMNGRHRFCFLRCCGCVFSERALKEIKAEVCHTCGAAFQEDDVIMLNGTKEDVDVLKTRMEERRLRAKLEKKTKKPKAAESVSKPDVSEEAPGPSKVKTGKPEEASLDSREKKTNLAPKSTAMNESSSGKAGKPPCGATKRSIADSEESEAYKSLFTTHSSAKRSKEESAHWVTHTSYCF
UniProt Q15382, sequence (Q15382 whole entry, looked up): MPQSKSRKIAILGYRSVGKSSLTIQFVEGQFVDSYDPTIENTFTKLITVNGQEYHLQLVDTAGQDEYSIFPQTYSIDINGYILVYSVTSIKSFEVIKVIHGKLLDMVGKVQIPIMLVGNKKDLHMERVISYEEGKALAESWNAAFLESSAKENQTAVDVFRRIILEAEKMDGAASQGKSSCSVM
UniProt Q99719, sequence (Q99719 whole entry, looked up): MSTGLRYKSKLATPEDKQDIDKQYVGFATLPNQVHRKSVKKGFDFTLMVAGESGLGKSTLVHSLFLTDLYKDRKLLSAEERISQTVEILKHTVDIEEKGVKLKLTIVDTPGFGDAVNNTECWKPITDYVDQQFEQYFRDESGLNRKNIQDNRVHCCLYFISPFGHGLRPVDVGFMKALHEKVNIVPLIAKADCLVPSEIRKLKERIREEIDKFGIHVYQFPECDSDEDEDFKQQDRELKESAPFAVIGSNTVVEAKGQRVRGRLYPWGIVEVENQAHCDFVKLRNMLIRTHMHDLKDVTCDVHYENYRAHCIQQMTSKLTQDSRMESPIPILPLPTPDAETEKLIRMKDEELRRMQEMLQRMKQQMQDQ

Target	log2 fold change [1]	log2 fold change [2]	log2 fold change [3]	log2 fold change [4]	log2 fold change [5]
RAD50, A0A494C0Y7	-0.1	-0.003	0.194	0.104	0.118
RBM33 (UniProt Q96EV2)	0.002	-0.018	0.029	-0.004	0.012
SLC18B1 (UniProt Q6NT16)	0.015	0.028	0.061	0.009	-0.039
SAFB2 (UniProt K7EQU4)	-0.338				
RIOK3 (UniProt O14730)	-0.015	-0.008	-0.016	-0.008	0.024
RETREG3 (UniProt Q86VR2)	0.076	0.085	0.007	-0.046	-0.037
SCAF11 (UniProt Q99590)	-0.104	-0.098	0.021	0.064	0.016
SLC19A1 (UniProt P41440)	-0.025	0.065	0.045	-0.013	0.017
SEPTIN5 (UniProt Q99719)	-0.021	0.069	0.014	-0.045	-0.016
RAF1 isoform 2 (UniProt P04049)	-0.08	0.201	0.222	-0.07	-0.105
RBM17 (UniProt Q96I25)	-0.038	0.017	0.049	0.003	-0.013
RNF41 (UniProt Q9H4P4)	0.039				
RDH13 (UniProt Q8NBN7)	-0.013	0.052	0.032	0.013	-0.062
RCOR3 isoform 3 (UniProt Q9P2K3)	-0.139	0.087	0.111	-0.06	1.27 (active)
SESN2 (UniProt P58004)	-0.03	-0.031	0.067	0.066	-0.028
SIRT2 (UniProt Q8IXJ6)	-0.075	0.107	0.105	0.093	-0.016
SERPINA7 (UniProt P05543)	-0.014	-0.001	0.1	0.12	0.128
RAVER1 (UniProt E9PAU2)	-0.138	-0.204	0.283	-0.19	0.053
SH3GLB2 (UniProt Q9NR46)	-0.029	0.064	0.029	0.004	-0.063
RAB5C isoform 2 (UniProt P51148)	-0.007	-0.009	-0.022	0.011	0.018
RBM4 (UniProt Q9BWF3)	-0.029	-0.074	-0.011	0.009	0.073
RANBP2 (UniProt P49792)	-0.094	0	0.114	-0.085	-0.089
RPTOR (UniProt Q8N122)	-0.022	-0.015	0.095	-0.02	0.032
RHEB (UniProt Q15382)	0.008	0.04	0.055	-0.048	-0.001
RSRC1 (UniProt Q96IZ7)	-0.002	-0.019	0.079	-0.019	-0.03
RPA3 (UniProt P35244)	0.008	0.09	-0.055	-0.146	-0.03
RPS12 (UniProt P25398)	0.032	-0.092	-0.066	0.011	-0.019
RTF2 (UniProt Q9BY42)	0.054	-0.009	0.068	-0.038	0.045
